By inhibition is commonly meant the change of the read-out against control, counted positive when it falls.

Calls of active or inactive are those of the source.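 The calls were made as follows: active = blocks over 70% of labeled estradiol binding at 10 µM, or over a set limit at 100 nM; inactive = the rest.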

This assay has as its target Estrogen receptor beta (Homo sapiens) (UniProt Q92731). Description: displacement of fluorescent estrogen from ERbeta – cell-based, Cos7 ERbeta-GFP, flow cytometry, primary screen (AID 1210).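 Also: 0% = DMSO vehicle wells and 100% = complete loss of labeled estradiol signal.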 The note with it: fluorescent estrogen binding, stronger effect = higher value. For orientation: In flow cytometry, cells or beads pass a laser one at a time.
[1] abbreviates: ligand binding inhibition, at 0.1 µM.

Sequence of Estrogen receptor beta (Homo sapiens) (Q92731 whole entry, looked up): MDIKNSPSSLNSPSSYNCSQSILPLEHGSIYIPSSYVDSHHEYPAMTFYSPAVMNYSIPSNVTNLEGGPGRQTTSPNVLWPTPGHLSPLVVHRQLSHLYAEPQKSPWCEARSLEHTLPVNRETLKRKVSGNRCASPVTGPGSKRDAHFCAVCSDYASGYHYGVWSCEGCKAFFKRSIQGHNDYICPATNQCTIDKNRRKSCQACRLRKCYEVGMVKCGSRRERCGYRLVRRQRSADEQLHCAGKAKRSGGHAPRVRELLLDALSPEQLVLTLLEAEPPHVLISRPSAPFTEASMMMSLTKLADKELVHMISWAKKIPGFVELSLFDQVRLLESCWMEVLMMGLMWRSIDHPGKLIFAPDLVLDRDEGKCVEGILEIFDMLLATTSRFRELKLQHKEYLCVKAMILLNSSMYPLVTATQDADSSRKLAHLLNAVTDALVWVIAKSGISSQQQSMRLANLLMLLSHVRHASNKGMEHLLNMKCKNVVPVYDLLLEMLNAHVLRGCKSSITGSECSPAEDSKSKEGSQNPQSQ

Consider `Cc1c(N=Cc2ccc(O)c(Br)c2)cccc1[N+](=O)[O-]`, for which the inhibition was 33% (inactive) (at 10 µM) and 34% under setting [1].
Take `Cc1ccc(C(=O)CSC2=C(C#N)C(c3ccco3)CC(=O)N2)c(C)c1` (stereo not given): the inhibition is 54% (inactive) (at 10 µM) and 14% under setting [1].
Regarding `Cc1ccc(NC(=O)CSc2nnnn2-c2ccc3c(c2)OCO3)cc1C`, the inhibition (at 10 µM) is 32% (inactive) and the inhibition under setting [1] amounted to 34%.
With `CCN(c1ccccc1)S(=O)(=O)c1cc(C(=O)O)ccc1C`, the inhibition (at 10 µM) is 2% (inactive) and the inhibition under setting [1] was 13%.
For the compound `O=C(COC(=O)c1ccccc1)NCc1ccco1`, the inhibition is, setting by setting: (at 10 µM) 67% (inactive); under setting [1], 16%.
With `Cc1cnc(C(=O)OCC(=O)c2csc(N3CCCCC3)n2)cn1`, the inhibition by setting is: (at 10 µM) 47% (inactive); under setting [1], 23%.
As to `NC(=S)n1[nH]c(-c2ccc([N+](=O)[O-])cc2)c(N=Nc2ccc(O)cc2)c1=O`, the inhibition is, setting by setting: (at 10 µM) 35% (inactive); under setting [1], 15%.
For the compound `O=C(Cn1nnc(-c2ccc3c(c2)OCO3)n1)NCc1ccco1`, the inhibition was 46% (inactive) (at 10 µM) and 24% under setting [1].
On to `CCOc1cccc2cc(-c3nnc(NCc4ccco4)s3)c(=O)oc12`, for which the inhibition is 26% (inactive) (at 10 µM) and 28% under setting [1].
Consider `O=C(CSc1nnc(SCC(=O)c2ccco2)s1)c1ccco1`, for which the inhibition by setting is: (at 10 µM) 56% (inactive); under setting [1], 33%.
For the compound `COc1cc(/C=N/N2CCN(C3c4ccccc4-c4ccccc43)CC2)ccc1O`, the inhibition (at 10 µM) is 39% (inactive) and the inhibition under setting [1] was 10%.
Take `COc1ccccc1N1CCN(C(=O)c2cc3c(s2)CCC3)CC1`: the inhibition by setting is: (at 10 µM) 22% (inactive); under setting [1], 4%.
As for `Cc1sc2ncnc(SCC(=O)NC(=O)NCc3ccco3)c2c1C`, the inhibition was 47% (inactive) (at 10 µM) and 14% under setting [1].
`CCOc1[nH]c(/N=C/c2ccco2)c(C#N)c1C#N`: the inhibition is 35% (inactive) (at 10 µM) and 15% under setting [1].
As to `Cc1cc(=O)oc2c(CN3CCC(C)CC3)c(O)c(Cl)cc12`, the inhibition is 20% (inactive) (at 10 µM) and 11% under setting [1].
For the compound `O=C(O)c1ccc2c(c1)[C@@H]1C=CC[C@@H]1[C@H](c1ccccn1)N2`, the inhibition (at 10 µM) was 0% (inactive) and the inhibition under setting [1] worked out at 25%.
With `O=C(Nc1ccc2oc(-c3ccccc3F)nc2c1)c1cncc(Br)c1`, the inhibition is 63% (inactive) (at 10 µM) and 25% under setting [1].
Turning to `CCOC(=O)C1CCCN(C(=O)c2ccc(CS(=O)(=O)c3ccc(C)cc3)o2)C1` (stereo not given), the inhibition reads like this: (at 10 µM) 55% (inactive); under setting [1], 21%.
For `CCO/C([O-])=N/c1c[n+](N2CCOCC2)no1`, in that order: 21% (inactive) and 44%.
As to `O=c1cc(O)c2c(=O)n(-c3ccccc3)c3c(c2o1)CCCCCC3`, the inhibition was 59% (inactive) (at 10 µM) and 2% under setting [1].
For `CCOC(=O)CSc1nn(C)c(=S)s1` the same measures were 47% (active) and 72%.
With `CC(C)CC(=O)Nc1ccc(C(=O)COc2ccc(-c3nnco3)cc2)cc1`, the inhibition is, setting by setting: (at 10 µM) 44% (inactive); under setting [1], 49%.
For `O=C(CCCn1c(=S)[nH]c2cc3c(cc2c1=O)OCO3)N1CCN(c2ccc(Cl)cc2)CC1` the same measures were 0% (inactive) and 56%.
As to `C/C(N)=C(/C#N)C(=O)CSc1nnc(-c2ccc(OC(F)F)cc2)o1`, the inhibition is 37% (inactive) (at 10 µM) and 23% under setting [1].
In the case of `Cc1cccc(N2CSC3=C(C#N)C(c4ccc(C)o4)CC(=O)N3C2)c1` (stereo not given), the inhibition is, setting by setting: (at 10 µM) 35% (inactive); under setting [1], 21%.
For `Cc1ccc2[nH]c(=O)c(-c3nc4ccccn4c3NCc3ccco3)cc2c1` the same measures were 56% (inactive) and 44%.
For `Cc1ccc(-c2cc(C(=O)NCc3ccco3)c3ccccc3n2)o1` the same measures were 36% (inactive) and 47%.
As to `O=C(CSc1nnnn1-c1ccccc1)Nc1nsc(-c2ccc(Cl)cc2)n1`, the inhibition was 36% (inactive) (at 10 µM) and 21% under setting [1].
For `Cc1ccc(-n2c(=O)c(C#N)cc3c(=O)n4cccc(C)c4nc32)cc1` the same measures were 72% (active) and 29%.
For `COc1cc(-c2nc3ccc4ccccc4c3c3c2CCC3)ccc1O` the same measures were 0% (inactive) and 59%.
For `O=C(Oc1ccc2c(c1)OCO2)c1cc2c(s1)CCC2`, in that order: 52% (inactive) and 48%.
As for `Oc1ccc(/C=C/c2nc(-c3ccccc3O)n(-c3ccccc3)n2)cc1`, the inhibition runs as follows: (at 10 µM) 44% (inactive); under setting [1], 31%.
Turning to `Cc1cc(C(=O)CSc2nnc(-c3ccccc3F)o2)c(C)n1Cc1cccs1`, the inhibition was 51% (inactive) (at 10 µM) and 30% under setting [1].
Take `CC(=O)c1ccc2c(c1)C1C=CCC1C(C(=O)O)N2` (stereo not given): the inhibition (at 10 µM) is 19% (inactive) and the inhibition under setting [1] turned out to be 6%.
For `COc1ccc2c(c1)c1nc3ccccc3nc1n2CCCN1C(=O)c2ccccc2C1=O` the same measures were 49% (inactive) and 18%.
`Cc1ccc2occ(C3NC(C(=O)O)CS3)c(=O)c2c1` (stereo not given): the inhibition is, setting by setting: (at 10 µM) 62% (inactive); under setting [1], 27%.
`COc1cc(-c2nc3ccccn3c2/N=C/c2ccccc2)ccc1O`: the inhibition by setting is: (at 10 µM) 54% (inactive); under setting [1], 9%.
For `COC(=O)c1c(NC(=O)Cc2cccs2)sc2c1CCCC2` the same measures were 41% (inactive) and 18%.
Regarding `CN1CCC(=NNC(=O)c2cn(-c3ccccc3)nc2-c2ccccc2)CC1`, the inhibition runs as follows: (at 10 µM) 32% (inactive); under setting [1], 6%.
Turning to `COc1ccc2c(c1)c(=O)oc1cc(OCC(=O)NC3CCCCC3)ccc12`, the inhibition is 31% (inactive) (at 10 µM) and 22% under setting [1].

For the origin of these results see PubChem BioAssay AID1210 (NMMLSC, 2008).
